# Assay results reported in article PMC7862700, “An all-to-all approach to the identification of sequence-specific readers for epigenetic DNA modifications on cytosine”.
# Experiments:
# Experiment in all cases: DAPPL (digital affinity profiling via proximity ligation, sequencing); 10 mM Tris-HCl pH 7.5, 50 mM NaCl, 1 mM DTT, 4% glycerol, room temperature, 30 min; GST-TFs on glutathione beads, 16-mer random dsDNA library, 0.1% formaldehyde crosslink after washing; high values mean tight binding
# [1] = target: T1, FLI1 (Homo sapiens, UniProt Q01543 1-452); details: protein: recombinant; tags: N-terminal GST; dsDNA, one strand shown
# T1 sequence: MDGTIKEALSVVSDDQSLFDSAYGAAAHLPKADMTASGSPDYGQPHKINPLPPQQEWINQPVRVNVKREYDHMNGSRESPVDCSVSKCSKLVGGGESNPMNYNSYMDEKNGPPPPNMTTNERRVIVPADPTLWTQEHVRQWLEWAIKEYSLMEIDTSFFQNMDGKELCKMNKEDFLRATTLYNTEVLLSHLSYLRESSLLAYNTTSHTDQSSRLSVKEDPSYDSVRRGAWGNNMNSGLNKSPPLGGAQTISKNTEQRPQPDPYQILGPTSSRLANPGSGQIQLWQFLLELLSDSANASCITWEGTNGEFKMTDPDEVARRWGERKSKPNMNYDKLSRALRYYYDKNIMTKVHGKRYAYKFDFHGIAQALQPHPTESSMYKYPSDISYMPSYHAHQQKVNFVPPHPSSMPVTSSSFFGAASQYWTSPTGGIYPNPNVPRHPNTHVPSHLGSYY
# Outline: (§1)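 Pools were built from human transcription factors expressed in yeast as GST fusions, captured on glutathione beads and DNA-barcoded, along with a tag-only sample. Incubation with 200 nmole of a 16-mer random double-stranded DNA library lasted 30 min at room temperature in Tris/NaCl/DTT/glycerol buffer, and was followed by washing, 0.1% formaldehyde crosslinking, proximity ligation, PCR amplification and Illumina NextSeq500 sequencing. Binding signal is the quotient of each hexamer's read frequency for a factor and its frequency for the tag-only sample.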
# [2] = target: T2, ELK1 (Homo sapiens, UniProt P19419 1-428); details: protein: recombinant; tags: N-terminal GST; dsDNA, one strand shown
# T2 sequence: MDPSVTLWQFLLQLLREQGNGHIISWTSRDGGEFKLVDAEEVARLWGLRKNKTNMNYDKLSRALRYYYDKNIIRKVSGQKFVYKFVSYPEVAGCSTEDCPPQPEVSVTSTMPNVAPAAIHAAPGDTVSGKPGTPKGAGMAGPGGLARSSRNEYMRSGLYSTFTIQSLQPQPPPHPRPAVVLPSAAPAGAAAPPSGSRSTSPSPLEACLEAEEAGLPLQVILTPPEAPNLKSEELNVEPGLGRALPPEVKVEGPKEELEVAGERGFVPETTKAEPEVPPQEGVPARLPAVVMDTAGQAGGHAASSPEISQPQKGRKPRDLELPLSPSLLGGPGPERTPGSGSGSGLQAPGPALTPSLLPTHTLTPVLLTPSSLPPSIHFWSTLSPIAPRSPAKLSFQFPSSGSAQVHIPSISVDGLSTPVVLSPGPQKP
# Outline: as §1
# [3] = target: T3, GABPA (Homo sapiens, UniProt Q06546 1-454); details: protein: recombinant; tags: N-terminal GST; dsDNA, one strand shown
# T3 sequence: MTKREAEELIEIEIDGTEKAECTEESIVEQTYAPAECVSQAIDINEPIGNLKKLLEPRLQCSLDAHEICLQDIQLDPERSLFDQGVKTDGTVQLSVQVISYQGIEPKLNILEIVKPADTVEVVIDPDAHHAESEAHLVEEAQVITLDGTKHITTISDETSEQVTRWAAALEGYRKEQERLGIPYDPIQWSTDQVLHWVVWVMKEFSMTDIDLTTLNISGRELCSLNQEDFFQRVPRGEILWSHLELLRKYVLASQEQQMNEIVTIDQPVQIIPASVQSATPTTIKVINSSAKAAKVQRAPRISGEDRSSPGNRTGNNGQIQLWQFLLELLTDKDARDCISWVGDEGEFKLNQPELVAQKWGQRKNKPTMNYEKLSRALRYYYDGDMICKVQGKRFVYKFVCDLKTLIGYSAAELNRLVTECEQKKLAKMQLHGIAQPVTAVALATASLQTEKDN
# Outline: as §1
# [4] = target: T4, ERG (Homo sapiens, UniProt P11308 1-479); details: protein: recombinant; tags: N-terminal GST; dsDNA, one strand shown
# T4 sequence: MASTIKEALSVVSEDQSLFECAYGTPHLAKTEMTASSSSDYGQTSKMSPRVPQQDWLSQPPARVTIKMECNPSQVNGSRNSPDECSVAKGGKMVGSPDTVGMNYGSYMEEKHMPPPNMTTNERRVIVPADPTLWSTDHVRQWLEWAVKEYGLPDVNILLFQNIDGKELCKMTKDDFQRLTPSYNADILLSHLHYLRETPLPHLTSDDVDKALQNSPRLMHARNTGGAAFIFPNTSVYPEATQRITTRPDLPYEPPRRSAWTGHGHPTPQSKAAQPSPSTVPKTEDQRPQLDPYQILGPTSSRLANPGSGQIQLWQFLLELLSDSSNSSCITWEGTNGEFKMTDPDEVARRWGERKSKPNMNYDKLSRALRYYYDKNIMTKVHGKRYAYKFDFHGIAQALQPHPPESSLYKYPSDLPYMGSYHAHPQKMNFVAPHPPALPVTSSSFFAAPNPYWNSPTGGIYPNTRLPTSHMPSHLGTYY
# Outline: as §1
# [5] = target: ELF1 (Homo sapiens, UniProt P32519 1-619); details: protein: recombinant; tags: N-terminal GST; dsDNA, one strand shown
# Outline: as §1
# [6] = target: T5, EHF (Homo sapiens, UniProt Q9NZC4 1-300); details: protein: recombinant; tags: N-terminal GST; dsDNA, one strand shown
# T5 sequence: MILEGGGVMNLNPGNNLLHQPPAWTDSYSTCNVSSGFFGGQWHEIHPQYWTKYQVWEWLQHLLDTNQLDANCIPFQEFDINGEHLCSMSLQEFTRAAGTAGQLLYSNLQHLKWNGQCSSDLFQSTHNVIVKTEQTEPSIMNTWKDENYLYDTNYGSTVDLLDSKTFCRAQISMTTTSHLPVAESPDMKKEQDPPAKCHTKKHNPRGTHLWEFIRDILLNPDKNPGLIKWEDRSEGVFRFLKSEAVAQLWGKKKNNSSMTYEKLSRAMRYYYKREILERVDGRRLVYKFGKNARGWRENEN
# Outline: as §1
# [7] = target: SPI1 (Homo sapiens, UniProt P17947 1-270); details: protein: recombinant; tags: N-terminal GST; dsDNA, one strand shown
# Outline: as §1
# [8] = target: SPIB (Homo sapiens, UniProt Q01892 1-262); details: protein: recombinant; tags: N-terminal GST; dsDNA, one strand shown
# Outline: as §1
# [9] = target: T6, ELK3 (Homo sapiens, UniProt P41970 1-407); details: protein: recombinant; tags: N-terminal GST; dsDNA, one strand shown
# T6 sequence: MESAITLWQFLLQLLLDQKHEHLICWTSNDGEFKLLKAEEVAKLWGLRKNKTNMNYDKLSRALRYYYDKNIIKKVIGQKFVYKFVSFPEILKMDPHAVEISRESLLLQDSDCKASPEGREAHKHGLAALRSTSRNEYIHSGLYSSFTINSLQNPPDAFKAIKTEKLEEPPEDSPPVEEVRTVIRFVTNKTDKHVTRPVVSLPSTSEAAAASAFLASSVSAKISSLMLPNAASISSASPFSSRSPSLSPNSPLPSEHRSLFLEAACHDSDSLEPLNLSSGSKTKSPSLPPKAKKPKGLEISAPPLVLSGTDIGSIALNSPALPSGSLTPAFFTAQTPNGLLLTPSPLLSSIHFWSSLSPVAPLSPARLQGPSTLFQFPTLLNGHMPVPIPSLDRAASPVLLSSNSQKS
# Outline: as §1
# [10] = target: T7, FEV (Homo sapiens, UniProt Q99581 1-238); details: protein: recombinant; tags: N-terminal GST; dsDNA, one strand shown
# T7 sequence: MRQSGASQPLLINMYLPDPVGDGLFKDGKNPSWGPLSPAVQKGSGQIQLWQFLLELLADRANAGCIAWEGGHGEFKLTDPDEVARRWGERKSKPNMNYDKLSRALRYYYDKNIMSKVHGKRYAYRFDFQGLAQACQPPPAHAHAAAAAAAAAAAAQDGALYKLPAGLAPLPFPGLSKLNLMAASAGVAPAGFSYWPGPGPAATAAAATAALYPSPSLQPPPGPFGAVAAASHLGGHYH
# Outline: as §1
# [11] = target: ETV5 (Homo sapiens, UniProt P41161 1-510); details: protein: recombinant; tags: N-terminal GST; dsDNA, one strand shown
# Outline: as §1
# [12] = target: HSF1 (Homo sapiens, UniProt Q00613 1-529); details: protein: recombinant; tags: N-terminal GST; chain copies: 3; dsDNA, one strand shown
# Outline: as §1
# [13] = target: T8, SPIC (Homo sapiens, UniProt Q8N5J4 1-248); details: protein: recombinant; tags: N-terminal GST; dsDNA, one strand shown
# T8 sequence: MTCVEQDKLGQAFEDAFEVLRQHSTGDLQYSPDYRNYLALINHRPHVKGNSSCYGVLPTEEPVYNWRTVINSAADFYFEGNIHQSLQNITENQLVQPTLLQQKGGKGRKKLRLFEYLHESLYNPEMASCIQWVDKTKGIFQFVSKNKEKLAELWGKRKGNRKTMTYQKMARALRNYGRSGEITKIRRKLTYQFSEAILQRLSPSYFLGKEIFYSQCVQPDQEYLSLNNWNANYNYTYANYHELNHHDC
# Outline: as §1
# [14] = target: ELF4 (Homo sapiens, UniProt Q99607 1-663); details: protein: recombinant; tags: N-terminal GST; dsDNA, one strand shown
# Outline: as §1
# [15] = target: T9, ELK4 (Homo sapiens, UniProt P28324-2 1-405); details: protein: recombinant; tags: N-terminal GST; dsDNA, one strand shown
# T9 sequence: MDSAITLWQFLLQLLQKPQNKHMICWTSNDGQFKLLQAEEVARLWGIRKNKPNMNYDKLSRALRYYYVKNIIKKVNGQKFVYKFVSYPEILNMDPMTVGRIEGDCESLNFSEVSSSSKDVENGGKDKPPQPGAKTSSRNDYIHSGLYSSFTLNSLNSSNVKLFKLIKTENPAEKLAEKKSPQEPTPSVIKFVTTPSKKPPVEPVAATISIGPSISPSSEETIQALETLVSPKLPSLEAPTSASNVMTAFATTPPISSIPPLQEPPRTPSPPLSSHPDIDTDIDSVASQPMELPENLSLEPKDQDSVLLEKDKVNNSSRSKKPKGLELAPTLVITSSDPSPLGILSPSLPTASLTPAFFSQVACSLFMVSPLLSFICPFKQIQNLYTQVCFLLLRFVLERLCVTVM
# Outline: as §1
# [16] = target: T10, ETV2 (Homo sapiens, UniProt O00321 1-342); details: protein: recombinant; tags: N-terminal GST; dsDNA, one strand shown
# T10 sequence: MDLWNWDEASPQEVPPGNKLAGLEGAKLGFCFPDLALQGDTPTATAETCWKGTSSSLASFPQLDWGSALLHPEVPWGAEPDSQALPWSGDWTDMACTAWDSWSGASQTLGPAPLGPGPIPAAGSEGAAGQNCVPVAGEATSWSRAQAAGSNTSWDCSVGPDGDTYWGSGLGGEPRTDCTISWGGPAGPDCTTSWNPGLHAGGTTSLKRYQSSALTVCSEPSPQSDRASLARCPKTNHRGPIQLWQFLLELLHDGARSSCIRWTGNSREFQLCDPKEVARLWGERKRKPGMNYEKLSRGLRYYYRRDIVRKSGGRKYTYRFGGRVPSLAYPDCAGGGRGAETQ
# Outline: as §1
# [17] = target: T11, ELF3 (Homo sapiens, UniProt P78545 1-371); details: protein: recombinant; tags: N-terminal GST; dsDNA, one strand shown
# T11 sequence: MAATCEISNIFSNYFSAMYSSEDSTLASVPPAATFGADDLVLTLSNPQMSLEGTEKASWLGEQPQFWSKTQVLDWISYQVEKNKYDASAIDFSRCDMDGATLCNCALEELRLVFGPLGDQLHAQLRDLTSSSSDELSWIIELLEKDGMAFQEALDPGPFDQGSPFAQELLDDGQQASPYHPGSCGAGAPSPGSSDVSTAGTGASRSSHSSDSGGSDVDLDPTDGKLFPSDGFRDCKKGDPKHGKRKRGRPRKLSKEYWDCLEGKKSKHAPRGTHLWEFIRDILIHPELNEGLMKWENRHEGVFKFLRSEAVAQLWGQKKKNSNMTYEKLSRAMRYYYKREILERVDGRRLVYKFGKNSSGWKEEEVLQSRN
# Outline: as §1
# [18] = target: ETV1 (Homo sapiens, UniProt P50549 1-477); details: protein: recombinant; tags: N-terminal GST; dsDNA, one strand shown
# Outline: as §1
# Chain of HSF1 (Q00613 whole entry): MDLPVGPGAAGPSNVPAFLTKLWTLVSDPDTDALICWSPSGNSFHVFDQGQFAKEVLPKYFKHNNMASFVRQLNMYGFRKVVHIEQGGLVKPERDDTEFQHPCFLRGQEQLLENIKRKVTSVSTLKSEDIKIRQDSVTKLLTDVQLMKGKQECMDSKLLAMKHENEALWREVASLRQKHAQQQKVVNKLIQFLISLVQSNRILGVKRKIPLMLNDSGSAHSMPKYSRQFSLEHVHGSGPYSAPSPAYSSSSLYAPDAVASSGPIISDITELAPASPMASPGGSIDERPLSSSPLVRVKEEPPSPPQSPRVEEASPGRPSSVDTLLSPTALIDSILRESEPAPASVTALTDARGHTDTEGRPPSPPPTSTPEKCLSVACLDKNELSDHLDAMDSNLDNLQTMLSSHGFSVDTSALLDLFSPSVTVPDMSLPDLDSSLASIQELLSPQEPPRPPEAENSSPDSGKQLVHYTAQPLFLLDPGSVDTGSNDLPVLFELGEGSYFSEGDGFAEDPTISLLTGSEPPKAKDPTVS
# Chain of ELF4 (Q99607 whole entry): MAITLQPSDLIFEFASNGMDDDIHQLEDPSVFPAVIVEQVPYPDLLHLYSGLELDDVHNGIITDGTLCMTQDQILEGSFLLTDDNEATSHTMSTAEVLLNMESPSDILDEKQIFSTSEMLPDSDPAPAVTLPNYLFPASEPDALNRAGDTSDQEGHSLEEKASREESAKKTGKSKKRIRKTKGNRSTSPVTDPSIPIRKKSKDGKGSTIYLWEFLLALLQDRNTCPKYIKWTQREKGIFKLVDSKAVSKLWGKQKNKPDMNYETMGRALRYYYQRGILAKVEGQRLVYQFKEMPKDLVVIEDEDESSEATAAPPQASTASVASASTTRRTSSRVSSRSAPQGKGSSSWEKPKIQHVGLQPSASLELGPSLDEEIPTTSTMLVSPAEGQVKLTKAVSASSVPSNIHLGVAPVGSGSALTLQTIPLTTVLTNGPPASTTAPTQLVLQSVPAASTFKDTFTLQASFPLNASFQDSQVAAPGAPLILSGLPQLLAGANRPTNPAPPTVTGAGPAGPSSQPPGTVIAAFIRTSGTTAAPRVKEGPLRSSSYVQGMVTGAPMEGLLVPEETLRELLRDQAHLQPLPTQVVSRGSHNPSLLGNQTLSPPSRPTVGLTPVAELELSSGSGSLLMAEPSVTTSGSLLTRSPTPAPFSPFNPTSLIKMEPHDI
# Chain of ETV5 (P41161 whole entry): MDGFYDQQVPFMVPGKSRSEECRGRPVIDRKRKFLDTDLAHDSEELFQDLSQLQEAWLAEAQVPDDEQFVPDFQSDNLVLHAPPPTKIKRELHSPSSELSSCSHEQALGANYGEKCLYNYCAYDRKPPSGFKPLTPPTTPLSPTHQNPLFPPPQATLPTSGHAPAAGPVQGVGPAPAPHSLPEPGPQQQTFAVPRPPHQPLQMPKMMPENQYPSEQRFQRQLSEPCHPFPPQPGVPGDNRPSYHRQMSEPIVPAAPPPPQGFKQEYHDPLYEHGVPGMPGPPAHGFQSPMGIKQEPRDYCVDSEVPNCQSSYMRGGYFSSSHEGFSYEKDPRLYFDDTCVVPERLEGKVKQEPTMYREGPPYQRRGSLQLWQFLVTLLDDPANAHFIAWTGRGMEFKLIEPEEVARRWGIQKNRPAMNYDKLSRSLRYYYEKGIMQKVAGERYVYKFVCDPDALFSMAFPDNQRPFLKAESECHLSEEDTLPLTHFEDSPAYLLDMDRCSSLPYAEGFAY
# Chain of ETV1 (P50549 whole entry): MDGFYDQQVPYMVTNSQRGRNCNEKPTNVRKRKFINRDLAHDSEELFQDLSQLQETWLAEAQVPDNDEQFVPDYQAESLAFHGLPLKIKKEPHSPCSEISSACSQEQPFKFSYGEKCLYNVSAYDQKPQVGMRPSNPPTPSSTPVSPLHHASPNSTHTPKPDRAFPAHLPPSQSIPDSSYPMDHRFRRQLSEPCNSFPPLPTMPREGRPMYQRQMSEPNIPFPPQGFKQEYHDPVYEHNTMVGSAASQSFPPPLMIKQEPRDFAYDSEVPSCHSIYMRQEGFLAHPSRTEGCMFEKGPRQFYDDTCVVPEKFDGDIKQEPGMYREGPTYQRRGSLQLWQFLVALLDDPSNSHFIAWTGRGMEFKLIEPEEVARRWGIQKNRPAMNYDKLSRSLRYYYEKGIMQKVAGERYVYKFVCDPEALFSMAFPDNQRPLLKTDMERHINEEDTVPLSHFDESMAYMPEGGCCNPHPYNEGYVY
# Chain of SPIB (Q01892 whole entry): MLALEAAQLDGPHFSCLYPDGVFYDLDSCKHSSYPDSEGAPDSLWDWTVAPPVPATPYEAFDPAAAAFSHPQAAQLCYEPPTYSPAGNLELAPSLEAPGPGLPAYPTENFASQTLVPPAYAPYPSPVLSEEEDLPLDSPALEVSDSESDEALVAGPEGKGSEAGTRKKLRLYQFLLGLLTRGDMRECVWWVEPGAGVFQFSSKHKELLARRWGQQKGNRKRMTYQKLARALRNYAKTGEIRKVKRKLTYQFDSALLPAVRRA
# Chain of ELF1 (P32519 whole entry): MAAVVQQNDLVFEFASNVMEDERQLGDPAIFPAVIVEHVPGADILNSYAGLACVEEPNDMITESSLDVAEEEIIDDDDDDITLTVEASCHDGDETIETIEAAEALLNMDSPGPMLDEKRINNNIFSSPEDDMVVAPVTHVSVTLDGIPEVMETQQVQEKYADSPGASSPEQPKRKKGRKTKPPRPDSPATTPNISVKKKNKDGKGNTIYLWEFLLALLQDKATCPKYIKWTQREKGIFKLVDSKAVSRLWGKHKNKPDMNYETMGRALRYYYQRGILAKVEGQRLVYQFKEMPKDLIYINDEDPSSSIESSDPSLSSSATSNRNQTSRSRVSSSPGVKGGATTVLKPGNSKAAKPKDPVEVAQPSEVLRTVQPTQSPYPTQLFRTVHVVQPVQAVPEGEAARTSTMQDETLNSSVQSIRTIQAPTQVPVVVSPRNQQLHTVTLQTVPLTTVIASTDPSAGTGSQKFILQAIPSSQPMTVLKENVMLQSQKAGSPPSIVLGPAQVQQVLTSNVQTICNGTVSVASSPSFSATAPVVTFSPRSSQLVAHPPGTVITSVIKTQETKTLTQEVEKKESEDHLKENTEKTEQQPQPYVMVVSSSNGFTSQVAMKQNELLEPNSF
sequence,measurement,setting,value
ACTGGC,binding signal,[1],"1.26 fold enrichment (6-mer frequency, TF over GST control)"
same,binding signal,[2],"1.12 fold enrichment (6-mer frequency, TF over GST control)"
same,binding signal,[3],"1.22 fold enrichment (6-mer frequency, TF over GST control)"
same,binding signal,[4],"1.11 fold enrichment (6-mer frequency, TF over GST control)"
same,binding signal,[5],"1.18 fold enrichment (6-mer frequency, TF over GST control)"
same,binding signal,[6],"1.1 fold enrichment (6-mer frequency, TF over GST control)"
same,binding signal,[7],"1.22 fold enrichment (6-mer frequency, TF over GST control)"
same,binding signal,[8],"1.15 fold enrichment (6-mer frequency, TF over GST control)"
same,binding signal,[9],"1.21 fold enrichment (6-mer frequency, TF over GST control)"
same,binding signal,[10],"1.11 fold enrichment (6-mer frequency, TF over GST control)"
same,binding signal,[11],"1.11 fold enrichment (6-mer frequency, TF over GST control)"
same,binding signal,[12],"1.07 fold enrichment (6-mer frequency, TF over GST control)"
same,binding signal,[13],"1.28 fold enrichment (6-mer frequency, TF over GST control)"
same,binding signal,[14],"1.16 fold enrichment (6-mer frequency, TF over GST control)"
same,binding signal,[15],"1.25 fold enrichment (6-mer frequency, TF over GST control)"
same,binding signal,[16],"1.11 fold enrichment (6-mer frequency, TF over GST control)"
same,binding signal,[17],"1.1 fold enrichment (6-mer frequency, TF over GST control)"
same,binding signal,[18],"1.11 fold enrichment (6-mer frequency, TF over GST control)"
